Shown is part of a subset that was picked to be rich in hits.
Anthrax LF inh2: blocks Bacillus anthracis lethal factor protease; P15917; multiplex microsphere protease cleavage assay, LF; inhibition, % at 10 µM; 360,000 compounds, 0.12% hits; AID 588501; also: plate controls were buffer without enzyme for full effect and enzyme alone for no effect
BoNT-F LC inh: inhibitors of Botulinum neurotoxin F light chain protease | Multiplex microsphere protease cleavage assay, flow cytometry | inhibition, % at 10 µM | 360,000 compounds, 0.22% hits | AID 588497; in the data active = inhibition above about 35%, passing the limit was not always enough; inconclusive = no clear call, values can overlap the other calls; also: plate controls were buffer without enzyme for full effect and enzyme alone for no effect
BoNT A protease: BoNT A light chain protease inhibition. 360,000 compounds, 0.17% hits. multiplex microsphere protease substrate cleavage, flow cytometry. inhibition, % at 10 µM; also: plate controls were buffer without enzyme for full effect and enzyme alone for no effect
Bead autofluor: flagged as autofluorescent in microsphere protease counterscreen; compound autofluorescence counterscreen, microsphere flow cytometry; hits give high values; fluorescence intensity (test concentration not listed); 360,000 compounds, 3.1% hits; in the data active = fluorescence intensity above about 16000; inconclusive = no clear call, values can overlap the other calls
TcdB GH inh: inhibitors of Clostridioides difficile toxin B glycohydrolase; P18177; TcdB glycohydrolase enzymatic assay, plate reader; inhibition, % at 9.99 µM; 350,000 compounds, 0.24% hits; in the data active = inhibition above about 10%
The depositor's hits bear a star; ? = inconclusive; / = no result given. Rule as the data show it, unless noted: active = inhibition above about 30%; inconclusive = no clear call, values can overlap the other calls; inactive = below that.

SMILES | Anthrax LF inh2 | BoNT-F LC inh | BoNT A protease | Bead autofluor | TcdB GH inh
CCOC(=O)c1c(NC(C)=O)sc2c1CCN(Cc1ccccc1)C2 | -6 | 4 | 0 | 5686 | 2
Clc1cccc(CSc2nccn2-c2ccccc2)c1 | -6 | 13 | -1 | 2069 | /
O=C(Cc1ccncc1)NCC[C@@H]1CC[C@@H](NC(=O)C2CCOCC2)[C@@H](CO)O1 | / | / | / | / | 1
Cc1cc(C2C(C#N)=C(N)Oc3n[nH]c(C)c32)c(C)s1 (stereo unspecified) | 3 | 9 | 0 | 2163 | /
CCOc1ccc(OCC)c(NC(=O)CN2CCC(NC(=O)c3cccc(F)c3)CC2)c1 | -2 | -4 | 0 | 20291* | /
CCC(=O)N(C)C[C@@H]1Oc2cc(-c3ccc(OC)cc3)ccc2S(=O)(=O)N([C@H](C)CO)C[C@@H]1C | / | / | / | / | 2
Cc1c(C(=O)NC(C)C)sc2ncn(CC(=O)N3CCC(C)CC3)c(=O)c12 | -8 | 2 | 2 | 19793* | 2
O=Cc1ccc(-c2ccccc2C(=O)O)o1 | 3 | 16 | 4 | 3091 | 2
C[C@H]1CN([C@@H](C)CO)C(=O)c2cc(NS(C)(=O)=O)ccc2O[C@H]1CN(C)Cc1ccc2c(c1)OCO2 | / | / | / | / | 0
O=C(C[C@@H]1C[C@@H]2c3cc(NC(=O)c4ccc5c(c4)OCO5)ccc3O[C@@H]2[C@@H](CO)O1)NCc1cc(F)ccc1F | / | / | / | / | -1
O=C(CSCc1cccc(Br)c1)N1CCOCC1 | -1 | -5 | -2 | 23815* | /
Cc1noc(C)c1S(=O)(=O)Nc1ccc2c(c1)C(=O)N([C@H](C)CO)C[C@H](C)[C@@H](CN(C)Cc1ccccc1)OCCCC[C@H](C)O2 | / | / | / | / | 0
CCCC#Cc1ccc2c(c1)O[C@H](CN(C)CC1CCOCC1)[C@H](C)CN([C@@H](C)CO)S2(=O)=O | / | / | / | / | 1
CN1C(=O)CC(NNC(=O)c2ccccc2)C1=O (stereo unspecified) | -4 | -8 | 0 | 3433 | /
COc1ccccc1CNC(=O)C(CCSC)NS(=O)(=O)c1ccc2c(c1)oc(=O)n2C (stereo unspecified) | -1 | -6 | 0 | 3418 | /
CCc1ccc(-c2nc(CN3CCC(C(=O)NCc4ccc(F)cc4)CC3)c(C)o2)cc1 | -3 | -8 | ? | 24227* | /
COC(=O)[C@H](Cc1ccccc1)NC(=O)NCCc1ccc(F)cc1 | / | / | / | / | 0
CCCc1cc(=O)[nH]c(SCc2cc(Cl)ccc2OC(F)F)n1 | -2 | -8 | -5 | 24635* | /
Fc1ccc(N2CCN(c3ccc4c(C(F)(F)F)cc(C(F)(F)F)nc4n3)CC2)cc1 | -4 | 4 | 4 | 21176* | /
CCOC(=O)N1CCN(C(=O)CN(Cc2ccccc2)S(C)(=O)=O)CC1 | 1 | -5 | -1 | 11333 | /
CC(=O)OC(C(=O)NC1CCCCC1)c1ccc(C)cc1 (stereo unspecified) | 0 | 0 | 0 | 3626 | /
Cc1cc(C)c(C)c(S(=O)(=O)N2CCN(C(=O)c3cc(=O)[nH]c4ccccc34)CC2)c1C | -9 | 11 | 8 | 20107* | /
CC1C(=O)C(C)C(c2ccc([N+](=O)[O-])cc2)NC1c1ccc([N+](=O)[O-])cc1 (stereo unspecified) | 2 | -4 | 0 | 4621 | 18*
CC(C)N1CCc2c(sc(NC(=S)NC(=O)c3ccccc3)c2C#N)C1 | -13 | -88 | 32* | 2308 | -1
CC1CCCN(C(=S)Nc2ccc(Nc3ccccc3)cc2)C1 (stereo unspecified) | -5 | -4 | -1 | 4494 | 1
SMILES | Anthrax LF inh2 | BoNT-F LC inh | BoNT A protease | Bead autofluor | TcdB GH inh
Clc1ccc(-c2nnc(-c3ccccc3)o2)c(Cl)c1 | -1 | -2 | 1 | 9453 | /
CC1CCN(C(=O)Cn2nnc(-c3ccccc3)n2)CC1 | 3 | 10 | 2 | 3754 | 1
N#CC1=C(SCC(=O)NC2CC2)NC(=O)C(C#N)C12CCCCC2 (stereo unspecified) | 1 | 3 | 2 | 20178* | /
Cc1ccc(C)c(NC(=S)NNC(=O)c2csc(C)c2C)c1 | 0 | -7 | 0 | 2435 | /
CS(=O)(=O)Nc1cccc(C2=NN(S(=O)(=O)c3ccccc3)C(c3ccco3)C2)c1 (stereo unspecified) | -1 | -7 | -1 | 2700 | 1
Cc1cc(N2CCCC2)c(C)cc1C=O | -4 | -17 | 2 | 22088* | /
NC(=NCc1ccc2c(c1)OCO2)NC(=O)c1ccccc1 | -8 | 45* | 6 | 4326 | 1
COc1ccccc1CC(=O)O/N=C(\N)c1ccccn1 | -11 | -5 | -1 | 6556 | 4
O=c1[nH]c(CSc2nnc(Cc3ccccc3)o2)nc2ccccc12 | -2 | -3 | 0 | 4443 | 19*
COc1ccc(NC(=O)Nc2ccc3c(c2)C(=O)N([C@@H](C)CO)C[C@@H](C)[C@H](CN(C)C(=O)Nc2ccc(C(F)(F)F)cc2)OCCCC[C@H](C)O3)cc1 | / | / | / | / | 0
C[C@H](N)c1nnc(SCc2c(Cl)cccc2Cl)o1 | 12 | 2 | 2 | 9009 | /
O=C(C[C@H]1CC[C@@H](NS(=O)(=O)c2cccc(F)c2)[C@H](CO)O1)N1CCCCC1 | / | / | / | / | 1
C[C@@H]1CN([C@H](C)CO)C(=O)c2cc(C#CC3(O)CCCC3)cnc2O[C@@H]1CN(C)C(=O)C1CCOCC1 | / | / | / | / | 0
CCOc1ccc(-n2c(=S)sc3c(=O)[nH]c(SCC(=O)NCc4ccco4)nc32)cc1 | 0 | 4 | ? | 20051* | /
CC(C)(C)c1ccc(Cn2nnc3c(=O)[nH]c(C4CCN(C(=O)Cc5cccs5)CC4)nc32)cc1 | 0 | -1 | -1 | 20958* | /
COCCCNC(=O)c1ccc2c(=O)n(CC3CCCO3)c(=S)[nH]c2c1 (stereo unspecified) | -7 | -4 | 0 | 16266* | /
COc1ccc(Br)c(C(=O)N(C)CC(=O)Nc2ccc(N3CCOCC3)cc2)c1 | -17 | -105 | -64 | 21018* | 3
O=C(NCCCN1CCCC1=O)c1nnc(Cc2c(F)cccc2Cl)o1 | 0 | -1 | ? | 22538* | /
O=C(OCn1ncc(Cl)c(Cl)c1=O)c1cccc(C(F)(F)F)c1 | -2 | 1 | 1 | 22357* | /
CCOC(=O)C1CCCN(C(=O)c2cc3c(C)nc4ccccc4c3o2)C1 (stereo unspecified) | 1 | 3 | 0 | 22194* | /
CN1C(=O)c2cc(NS(C)(=O)=O)ccc2OC[C@@H]2O[C@@H](CC(=O)O)CC[C@@H]21 | / | / | / | / | -2
COc1ccc(N(C)S(=O)(=O)c2c(C)[nH]c(=O)[nH]c2=O)c(OC)c1 | -3 | -2 | 0 | 23317* | /
Clc1ccc(OCc2nn3c(C4CCCCC4)nnc3s2)c(Cl)c1 | -1 | -4 | -3 | 22251* | /
Clc1cccc(CSc2ncn(-c3ccccc3)n2)c1 | 0 | -4 | -1 | 16759* | 0
COc1cc(CC(=O)NCc2ccco2)cc(OC)c1OC | 0 | 11 | 0 | 4481 | /
COc1cc(/C=N/n2c(-c3cc(C)[nH]n3)n[nH]c2=S)ccc1O | -2 | 0 | 0 | 4188 | 19*
